Measured values published in PubChem BioAssay (NCATS).
Values without a mark were called inactive. Inconclusive results are not listed. Activity calls are given as the source filed them. Unless noted, the call rests on the fitted dose curve; in most records, active means well fitted curve in either direction with a large enough effect (not every such curve was filed as active); inconclusive means small, poorly fitted or top-dose-only effect, or another doubt; inactive means flat fitted curve, though single readings scatter.

What was measured:
[1] = AP1 Signaling Pathway (AID 357); conditions: ME-180 AP-1-bla reporter, EGF-induced, beta-lactamase ratio, 5 h; at 17.2 µM (top of the series) unless noted; further: on the % scale 0 is the no-effect control and ±100 the full control effect
Procedure, shortened: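 ME-180 cells with beta-lactamase reporter under AP-1 response element, stimulated with EC50 EGF; compounds tested in titration series, 5 h at 37 °C. CCF4 substrate added 2.5 h at room temperature; 460/530 nm emission ratio gave %activity and AC50.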

[2] = Stat Signaling Pathway (AID 446); conditions: ME-180 SIE beta-lactamase reporter, IL-6 stimulated, 5 h; at 17.2 µM (top of the series) unless noted;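 further: ME-180 cervical cancer cells given 40 pM IL-6 alongside compound; SIE-controlled beta-lactamase reporter measured as 460/530 nm FRET emission ratio; on the % scale 0 is the no-effect control and ±100 the full control effect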
Procedure, shortened: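 Reporter line: ME-180 cervical carcinoma, SIE-beta-lactamase. Treatment: compound with 40 pM IL-6, 5 hrs, 37 C, in low-serum OPTI-MEM with 10 mM HEPES pH 7.3. Detection: 460/530 nm fluorescence.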

[3] = target: Glucocorticoid receptor (Homo sapiens) (UniProt P04150); test: GR-GFP Redistribution (AID 450;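 active means compounds whose dose series gives a full or clear partial fitted curve of increased nuclear translocation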; further: potency means the concentration at half of the fitted maximal effect)
Sequence of Glucocorticoid receptor (Homo sapiens) (P04150 whole entry, looked up): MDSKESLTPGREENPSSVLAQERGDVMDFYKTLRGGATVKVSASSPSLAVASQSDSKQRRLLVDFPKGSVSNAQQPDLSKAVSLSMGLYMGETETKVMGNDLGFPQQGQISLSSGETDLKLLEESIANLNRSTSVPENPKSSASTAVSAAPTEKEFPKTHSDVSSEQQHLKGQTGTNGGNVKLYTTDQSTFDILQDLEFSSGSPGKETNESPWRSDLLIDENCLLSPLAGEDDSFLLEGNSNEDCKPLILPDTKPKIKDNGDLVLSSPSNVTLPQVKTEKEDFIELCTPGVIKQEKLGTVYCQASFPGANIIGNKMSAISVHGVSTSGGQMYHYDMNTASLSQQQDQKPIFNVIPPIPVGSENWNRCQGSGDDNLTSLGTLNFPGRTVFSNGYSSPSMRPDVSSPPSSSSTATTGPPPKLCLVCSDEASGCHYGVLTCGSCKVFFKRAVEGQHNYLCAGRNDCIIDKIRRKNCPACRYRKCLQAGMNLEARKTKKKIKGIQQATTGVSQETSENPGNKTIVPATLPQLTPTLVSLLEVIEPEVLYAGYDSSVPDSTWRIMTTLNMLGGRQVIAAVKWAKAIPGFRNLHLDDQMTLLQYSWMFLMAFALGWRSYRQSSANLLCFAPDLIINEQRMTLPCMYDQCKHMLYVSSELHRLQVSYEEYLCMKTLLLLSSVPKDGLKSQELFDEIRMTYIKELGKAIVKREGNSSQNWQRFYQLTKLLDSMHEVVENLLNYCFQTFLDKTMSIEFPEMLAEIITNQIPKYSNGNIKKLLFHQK

[4] = NFAT Signaling Pathway (AID 444); conditions: Jurkat NFAT-bla M1, carbachol, beta-lactamase ratio, 5 h; at 17.2 µM (top of the series) unless noted;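 further: carbachol stimulus at about its EC50 of 1 µM final; on the % scale 0 is the no-effect control and ±100 the full control effect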
Procedure, shortened: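 Jurkat cells with NFAT-driven β-lactamase reporter and co-expressed M1 receptor, stimulated with carbachol (final 1 uM, ~EC50), compound titration, 5 h at 37 °C. CCF4 loaded 1 h at RT; 460/530 nm ratio gave %activity and AC50.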

[5] = qHTS Assay for Identification of Small Molecule Agonists for Hypoxia Response Element Signaling Pathway (AID 914; active means well fitted activation curve with a large enough effect in the signal ratio, with a control signal flat, not every such curve was filed as active; the % refers to the signal ratio; further: potency means the concentration at half of the fitted maximal effect; on activation: % of control where 0% means no effect); conditions: ME-180 (cervical carcinoma) HRE-bla reporter, beta-lactamase ratio, CoCl2, 17 h; activation: stronger effect = higher value
Procedure, shortened: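 Read-out: CCF4 FRET ratio of 460nm to 530nm emission (excitation 405nm) after 2.5 hours at room temperature, taken from HRE-bla ME-180 cells that had been exposed to compound and EC50 CoCl2 for 17 hours.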

Structure (SMILES) | activity change, negative = inhibition [1] | activity, negative = inhibition [2] | Potency [3] | activity change, negative = inhibition [4] | activation [5] | Potency [5]
O=C(NC1CCCCC1)N1CCSC1=Nc1ccccc1 | 4.48% | -11.7% | > 20.6 µM |  |  | 
COCCCNc1nc(-c2ccncc2)nc2ccccc12 | -12.4% | -12.9% | > 20.6 µM |  |  | 
CC1(C)Cc2c(C#N)c(NCC3CCCO3)nc(-c3ccco3)c2CO1 (stereo not given) | -9.98% |  | > 20.6 µM | 5.63% | 25.9% | 
Cc1nc(-c2cn[nH]c2)c2cc(C)oc2n1 | -1.95% | -3.87% | > 20.6 µM |  |  | 
COc1cccc(-c2nc(N3CCC(C)CC3)c3ccccc3n2)c1O | 16.6% | 5.63% | > 20.6 µM |  |  | 
COC(=O)c1sc2nc(N3CCCCC3)c3c(c2c1N)CC(C)(C)N(C)C3 | 21% | 9.93% | > 20.6 µM |  |  | 
N#Cc1c(-c2ccccc2Cl)cc(C2CC2)nc1N | 4.21% | -2.15% | > 20.6 µM |  |  | 
CC(C)NC(=O)N1CCOCCOCCN(C(=O)NC(C)C)CCOCCOCC1 | 8.52% |  | > 20.6 µM | 0.977% | 3.05% | 
CC(=O)c1ccc(C#CC(C)(C)O)s1 | 6.06% | 2.81% | > 20.6 µM |  |  | 
CCOC(=O)C(O)(C1C(=O)CC(C)(C)CC1=O)C(F)(F)F (stereo not given) | 10.7% |  |  | 7.75% |  | 10 µM (active)
CCSc1nc2sc3c(c2c(=O)n1C1CCCCC1)CCN(C)C3 | 4.46% | 24.3% | > 20.6 µM |  |  | 
COc1ccc(-c2nn3c(COc4ccccc4)nnc3s2)cc1OC | -9.35% |  | > 20.6 µM | 6.83% | -19.3% | 
COc1ccccc1-c1nnc2n1N=C(c1ccc(O)c(O)c1)CS2 | 10.7% | -15.4% |  |  |  | 
CCN(CC)CCN1C(=O)C(O)=C(C(C)=O)C1c1ccc(OC)c(OC)c1 (stereo not given) | 1.74% | -2.04% | > 20.6 µM |  |  | 
CCCC(=O)Nc1nn(CCC)c2nc3ccccc3cc12 | -2.33% | -4.63% | > 20.6 µM |  |  | 
O=C(O)CC(NCc1ccco1)C(=O)OCC1CCCO1 (stereo not given) | 11.5% | -1.58% | > 20.6 µM |  |  | 
O=C(Nc1nc(=O)c2ccccc2s1)c1ccccc1 | -10.8% | -3.03% | > 20.6 µM |  |  | 
CC(C)OCCCNc1ncnc2c1cnn2-c1ccccc1 | -19.6% |  | > 20.6 µM | 12.4% | -23.4% | 
Cc1ccccc1OCc1nc2ccccc2c(=O)n1NC(=O)c1ccco1 | 4.16% | 1.48% | > 20.6 µM |  |  | 

Structure (SMILES) | activity change, negative = inhibition [1] | activity, negative = inhibition [2] | Potency [3] | activity change, negative = inhibition [4] | activation [5] | Potency [5]
CCOC(=O)C1=C(CSc2nc(-c3ccncc3)ccc2C#N)OC(N)=C(C#N)C1c1cccnc1 (stereo not given) | 20.1% | -14.4% | > 20.6 µM |  |  | 
Cc1nc(NS(=O)(=O)c2ccccc2)sc1NC(=O)OCCN(C)C | -8.74% | 0.248% | > 20.6 µM |  |  | 
CCCC(CCC(=O)Nc1ccc(C(=O)OCC)cc1)C(=O)O (stereo not given) | 4.36% |  | > 20.6 µM | 0.831% | 10% | 
CCOC(=O)COn1c(=O)c(-c2ccco2)[n+]([O-])c2ccccc21 | -20.1% | 12.3% | > 20.6 µM |  |  | 
CCCCNC(=O)C(C#N)c1nc2ccccc2nc1N1CCN(Cc2ccc3c(c2)OCO3)CC1 (stereo not given) | -18.8% | -8.12% | > 20.6 µM |  |  | 
Cc1cc2c(c(=O)n1Cc1ccccn1)C(c1ccc3c(c1)OCO3)C(C#N)=C(N)O2 (stereo not given) | -7.52% | -11.7% | > 20.6 µM |  |  | 
CN1C2C=C3C(C#N)=C(N)C(C#N)(C#N)[C@@H](c4ccc(Cl)cc4)[C@@H]3C1CC2 (stereo not given in full) | -8.82% | 5.5% | > 20.6 µM |  |  | 
Cc1[nH]nc(-c2ccc(O)cc2O)c1Oc1ccccc1 | -8.71% | -21.9% | > 20.6 µM |  |  | 
N#Cc1nc(COc2ccc(Cl)cc2)oc1N1CCN(Cc2ccccc2)CC1 | -16.3% | 4.41% | > 20.6 µM |  |  | 
Clc1ccc(-c2nnc3sc(Cc4cccs4)nn23)c(Cl)c1 | -25% | 12.6% | > 20.6 µM |  |  | 
CCCc1cc(Nc2c(C)n(C)n(-c3ccccc3)c2=O)n2c(nc3ccccc32)c1C#N | -3.24% | 0.163% | > 20.6 µM |  |  | 
O=c1c2c3c(sc2n2cnnc2n1Cc1ccccc1)CN(Cc1ccccc1)CC3 | 0.127% | -0.303% | > 20.6 µM |  |  | 
CN1C2C=C3C(C#N)=C(N)C(C#N)(C#N)[C@@H](c4ccsc4)[C@@H]3C1CC2 (stereo not given in full) | 20.1% | 3.71% | > 20.6 µM |  |  | 
CC1(C)Cc2c(C#N)c(SCC(=O)c3ccccc3)nc(N3CCCC3)c2CO1 | 24.5% | 6.65% | > 20.6 µM |  |  | 
Cc1ccc(S(=O)(=O)c2cc3c(=O)n4cccc(C)c4nc3n(CC3CCCO3)c2=N)cc1 (stereo not given) | 2.16% | 2.48% | > 20.6 µM |  |  | 
COc1ccc(-c2nc3c(Br)c(N)c(Br)cc3o2)cc1 | 4.22% | 8.24% | > 20.6 µM |  |  | 
COc1ccc(N/C=C(\C#N)c2nc3ccccc3n2C)c(OC)c1 | -21.3% | -22% | > 20.6 µM |  |  | 
N#Cc1c(N)n(CCOC(=O)c2cccc(Br)c2)c2nc3ccccc3nc12 | -0.25% | 16.2% | > 20.6 µM |  |  | 
Cc1nc(/N=C(\N)Nc2ccccc2)nc2ccccc12 | -14.5% | -26.3% | > 20.6 µM |  |  | 

Structure (SMILES) | activity change, negative = inhibition [1] | activity, negative = inhibition [2] | Potency [3] | activity change, negative = inhibition [4] | activation [5] | Potency [5]
CCCCSc1nnc2n(CCc3ccccc3)c(=O)c3c4c(sc3n12)COC(C)(C)C4 | -9.1% | -12.7% | > 20.6 µM |  |  | 
COc1cccc(C(=O)OCCN(C)C(C)(C)C)c1 | 2.79% | 3.74% | > 20.6 µM |  |  | 
CC(C)C(=O)N1CCN(c2nc(-c3ccccc3)c3c(c2C#N)CC(C)(C)OC3)CC1 | -2.44% | 9.79% | > 20.6 µM |  |  | 
CCOC(=O)c1cc2c(=O)n3cccc(C)c3nc2n(CCc2ccccc2)c1=N | 9.31% | 29.4% | > 20.6 µM |  |  | 
COc1cccc(-c2nc(N3CC(C)CC(C)C3)c3ccccc3n2)c1O (stereo not given) | 13.7% | 8.47% | > 20.6 µM |  |  | 
Cc1ccc(S(=O)(=O)N2CCC(N3CCCCCC3)CC2)cc1 | 15.1% | 10.2% | > 20.6 µM |  |  | 
C/C(=N\O)c1ccc2[nH]ccc2c1 | 2.69% | 13.9% | > 20.6 µM |  |  | 
COc1ccc(/C=C/C2=NC(=C\N(C)C)/C(=O)O2)cc1 | -4.1% | -0.663% | > 20.6 µM |  |  | 
CCCOc1cccc(CN2CCCCC2c2cccnc2)c1 (stereo not given) | 0.284% | 0.49% | > 20.6 µM |  |  | 
Cc1c(C)c2cc(Cl)c(O)c(CN3CCCC(C)C3)c2oc1=O (stereo not given) | 14.1% | -3.87% | > 20.6 µM |  |  | 
N#Cc1nc(COc2ccc(Br)cc2)oc1N1CCN(Cc2ccccc2)CC1 | -15.5% | 8.74% | > 20.6 µM |  |  | 
Nc1c(C(=O)NCC2CCCO2)c2nc3ccccc3nc2n1/N=C/c1ccncc1 (stereo not given) | -7.06% | -9.64% | > 20.6 µM |  |  | 
C=CCSc1nnc2n(-c3ccccc3OC)c(=O)c3c4c(sc3n12)CCC4 | 7% | 6.42% | > 20.6 µM |  |  | 
CCSc1nc2sc3c(c2c2nnc(SCC(=O)NCc4ccco4)n12)CCCC3 | -11.8% | -18.7% | > 20.6 µM |  |  | 
CCC12CN3CC(CC)(CN(C1)C3c1c(O)ccc3ccccc13)C2=O (stereo not given) | 2.68% | -7.82% | > 20.6 µM |  |  | 
CN1C2C=C3C(C#N)=C(N)C(C#N)(C#N)[C@@H](c4cccs4)C3C1CC2 (stereo not given in full) | 17.2% | 13.6% | > 20.6 µM |  |  | 
CC(C)CNC(=O)c1c(N)n(/N=C/c2ccccn2)c2nc3ccccc3nc12 | 14.9% | 9.58% | > 20.6 µM |  |  | 
COc1ccc(C2=CC(c3ccc(C)cc3)n3nnnc3N2)cc1 (stereo not given) | -20.8% | -14.7% | > 20.6 µM |  |  | 
O=C(CCN1C(=O)c2ccccc2C1=O)OCN1C(=O)c2ccccc2C1=O | 5.65% | -0.962% | > 20.6 µM |  |  | 
